Bioassay records: PubChem BioAssay, several laboratories
Most compounds without a hit are left out; they make up all but 2.3% or so of the library.
GLD-1 RNA inh: GLD-1-TGE RNA interaction inhibition (C. elegans) | purified GLD-1 + fluorescein TGE RNA, fluorescence polarization | inhibition, % at 5.96 µM | actives 0.44% (n = 320,000) | Q17339;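 active = percent inhibition above a per-plate cutoff, the plate mean of test compounds plus 3 SD, cut at about 30% in these data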;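 note: 0% = DMSO wells with GLD-1 and probe and 100% = wells lacking GLD-1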
Mcl-1 Bim block: disrupts Bim peptide binding to human Mcl-1 | Q07820 | Bead-based flow cytometry, Bim peptide-Mcl-1 binding | inhibition, % at 10 µM | actives 0.1% (n = 190,000) | AID 1009; in the data active = inhibition above about 40%;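 note: 0% = no compound tracer wells and 100% = peptide blocker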
Target sequence (Q07820 whole entry, looked up): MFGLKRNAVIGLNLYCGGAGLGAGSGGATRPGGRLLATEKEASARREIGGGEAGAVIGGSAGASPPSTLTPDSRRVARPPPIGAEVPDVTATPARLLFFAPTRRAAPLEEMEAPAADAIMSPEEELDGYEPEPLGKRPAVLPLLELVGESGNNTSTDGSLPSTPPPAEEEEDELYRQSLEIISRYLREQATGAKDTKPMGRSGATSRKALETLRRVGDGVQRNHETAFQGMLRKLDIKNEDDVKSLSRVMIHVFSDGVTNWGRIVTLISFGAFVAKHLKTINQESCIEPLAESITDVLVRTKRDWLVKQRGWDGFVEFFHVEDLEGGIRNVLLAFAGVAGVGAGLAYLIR
Mcl1 Bid PPI: disrupts binding of human Mcl-1 to Bid peptide. inhibition, % at 21.7 µM. actives 0.97% (n = 220,000). TR-FRET Mcl-1/Bid-Dy647 peptide binding, 1536-well. Q07820;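 active = compounds that cut the binding signal by more than half at the single screening dose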;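 note: His-tagged Mcl-1 with europium anti-His antibody binding Bid BH3 peptide; 0% = Mcl-1 plus peptide wells and 100% = peptide-only wells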
MCL1-BIM inh: disrupts human MCL1 binding to BIM-BH3 peptide. Q07820. GST-MCL1 / FITC-Bim-BH3 fluorescence polarization. inhibition, % at 10.9 µM. actives 0.68% (n = 320,000). AID 2057;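 active = inhibition above the mean inhibition of all tested compounds plus 3 SD, set per campaign, cut at about 40% in these data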;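 note: 0% = DMSO wells and 100% = unlabeled Bim-BH3 peptide control; higher means more loss of mP so more displacement of Bim peptide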
Mcl1-Noxa inh: Mcl-1/Noxa interaction inhibition; Q07820; TR-FRET Mcl-1/Noxa peptide binding, 2 h; inhibition, % at 21.7 µM; actives 1.5% (n = 220,000);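 active = compounds that cut the protein-peptide binding signal by more than 50% relative to plate controls in a single-dose test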;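 note: His-tagged Mcl-1 with rhodamine Noxa BH3 peptide and terbium anti-His antibody; 0% = Mcl-1 plus Noxa peptide wells and 100% = peptide-only wells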
Bcl-xL primary: inhibitors of human Bcl-xL. GST-Bcl-xL / FITC-Bim BH3 peptide fluorescence polarization. actives 0.7% (n = 320,000). inhibition, % at 10.9 µM. AID 2129;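 active = inhibition above the mean of all tested compounds plus 3 SD, cutoff set per campaign, cut at about 30% in these data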;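 note: 0% = DMSO wells and 100% = unlabeled Bim-BH3 peptide competitor; inhibitors lower millipolarization by displacing the labeled peptide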
Target sequence (Q07817 whole entry, looked up): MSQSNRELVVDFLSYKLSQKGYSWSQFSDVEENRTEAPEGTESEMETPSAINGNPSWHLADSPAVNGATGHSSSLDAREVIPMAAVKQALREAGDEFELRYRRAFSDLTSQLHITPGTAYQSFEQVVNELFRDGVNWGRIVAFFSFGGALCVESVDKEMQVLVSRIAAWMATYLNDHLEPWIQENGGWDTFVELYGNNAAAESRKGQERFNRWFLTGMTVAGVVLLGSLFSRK
An asterisk follows results filed as active; / = no result shown; ! = a repeat was not active.

SMILES	GLD-1 RNA inh	Mcl-1 Bim block	Mcl1 Bid PPI	MCL1-BIM inh	Mcl1-Noxa inh	Bcl-xL primary
COc1ccccc1/C=C/C=c1\sc2nc(=O)c(Cc3ccccc3)nn2c1=O	-7	/	-35	20	51*	7
O=C1Nc2cc(C(F)(F)F)ccc2N2CCCCC12 (centres undefined)	3	/	/	2	/	7
CC(C)Cc1nc2ccccc2n1CCc1ccccc1	0	-1	9	13	12	3
COc1ccc(C2=CC(c3ccc(Cl)cc3)n3cnnc3N2)cc1OC (centres undefined)	44*	-6	-103	62*	15	59*
O=c1cc(-c2ccccc2)oc2cc(O)c(O)c(O)c12	-1	/	/	/	/	/
O=C(CCC(=O)N1CCN(Cc2ccc(F)cc2)CC1)Nc1nnc(C(F)(F)F)s1	1	/	/	4	/	2
O=C1NCCCC2c3cc(O)c4ccccc4c3OC12N1CCCCC1 (centres undefined)	27	5	0	57*	78*	52*
CC(=O)c1ccc(OCC(O)CN2CCN(Cc3ccc4c(c3)OCO4)CC2)cc1 (centres undefined)	2	0	52*!	5	28	-1
S=c1[nH]nc(-c2ccccc2)n1/N=C/c1ccc(-c2ccccc2Cl)o1	6	-3	34	-11	64*	-22
O=C(COC(=O)c1ccccn1)NC1CCCCC1	5	66*	2	8	3	3
Cc1ccc(NC(=O)CN2C(=O)S/C(=C/c3ccc(-c4cccc(C(=O)O)c4)o3)C2=O)cc1	/	2	-31	/	83*	/
O=C(Nc1nccs1)c1ccc(COc2ccc(F)cc2)o1	4	24	-7	-6	56*	-12
O=C(CN1CCCc2ccccc21)NCc1ccc2c(c1)OCO2	-51	-3	-23	52*	11	47*
O=C(Nc1nnc(-c2ccco2)s1)C1CC1	6	-4	77*	9	7	1
COc1ccc(-n2c(N)c(C(=O)NCc3ccco3)c3nc4ccccc4nc32)cc1	4	3	-11	-6	58*	2
COc1cc(C=Nc2cccc(C)c2)c(O)c([N+](=O)[O-])c1	5	53*	-81	13	39	6
COc1ccc(-c2cc(C(F)(F)F)n3ncc(C(=O)N4CCCCC4c4cccnc4)c3n2)cc1 (centres undefined)	5	4	-12	-1	16	0
CN(C)c1cc(NC(=O)CNC(C)(C)CC(C)(C)C)c2ccccc2n1	-2	-3	-2	1	4	1
O=C(O)CC(NC(=O)COc1ccc(Cl)cc1Cl)C(=O)O (centres undefined)	5	-2	72*	14	20	10
CC(C)(C)C(=O)NC1CCN(C(=O)N2CCCC2)CC1	-2	-6	-7	-1	22	3
CN(C)S(=O)(=O)c1ccc(Cl)c(NC(=O)COC(=O)c2ccc3c(c2)NC(=O)CS3)c1	-10	/	-13	2	24	2
NC(=S)N/N=C/c1coc2cc(Br)ccc2c1=O	-2	/	-27	-4	18	0
Cc1ccc(CNC(=O)CSc2ccsc2[N+](=O)[O-])cc1	5	0	-16	5	15	6
CN(C)c1cc(NC(=O)CN2CCCC2)c2ccccc2n1	-2	/	37	4	54*	1
COc1cccc(CN(C(=O)c2ccc([N+](=O)[O-])cc2)C2CCS(=O)(=O)C2)c1 (centres undefined)	3	/	/	2	/	1
SMILES	GLD-1 RNA inh	Mcl-1 Bim block	Mcl1 Bid PPI	MCL1-BIM inh	Mcl1-Noxa inh	Bcl-xL primary
Nc1ccccc1Nc1ccccc1	-1	0	75*	1	52*	10
CN(C)c1ccc(NC(=O)COC(=O)Cn2nnc3ccccc32)cc1	4	-5	-25	4	71*	3
CCn1nc(C(=O)NNC(=O)C(Cc2ccccc2)NC(N)=O)c2ccccc2c1=O (centres undefined)	4	/	/	/	/	/
Cc1cccn2c(=O)c3cc(C(N)=S)c(=N)n(CCCOC(C)C)c3nc12	-2	0	-7	35	42	34*
O=C(CN1C(=O)c2ccccc2C1=O)OCC(=O)c1ccccc1	-1	/	/	3	/	0
Cc1cccc(OC(C)C(=O)Nc2ccc(S(=O)(=O)N3CCCC3)cc2)c1 (centres undefined)	3	/	/	-8	/	-2
Cc1cccc(NC(=O)CSc2nnc(-c3ccco3)o2)c1C	-3	-1	-14	2	54*	5
O=C(N/C=C/c1ccco1)NCc1ccccc1	-2	0	-65	19	64*	7
O=Cc1[nH]c2ccccc2c1N(C(=O)CCl)c1ccc([N+](=O)[O-])cc1	1	/	-60	2	92*	4
CC1=C(SCCC#N)S/C(=C2\SC(C)=C(SCCC#N)S2)S1	4	-7	96*	16	74*	13
O=c1c2cc(Cl)ccc2nc(-c2ccccc2Cl)n1O	-12	3	88*	-9	2	-4
C=CCc1c(C)[nH]c2c(OC)cccc2c1=S	-5	-1	26	8	60*	12
CCOC(=O)CSC1=NC(=O)/C(=C\c2ccc(OC(C)=O)cc2)S1	4	2	29	10	60*	6
COc1ccccc1NC(=O)CSc1nnc2ccc(-c3cccnc3)nn12	3	-1	-61	-6	11	-14
CC(C)(C)C(=O)N1CCN(S(=O)(=O)c2ccc3c(c2)OCCCO3)CC1	3	/	/	-1	/	4
O=C(CSc1nnc(Nc2ccccc2)s1)NCc1ccco1	-2	0	-37	6	2	4
CN1N=C(C(=O)Nc2ccc3c(c2)CCC3)CCC1=O	-6	-2	-19	1	10	-1
FC(F)Oc1ccc(NC(=S)NC23CC4CC(CC(C4)C2)C3)cc1	-4	/	/	9	/	3
Cc1ccc(OCCn2c(=O)n(C)c3ccccc32)cc1	4	-3	-18	0	10	3
Cc1ccc(C(=O)NC(=O)CSc2nnc(C)s2)cc1	4	/	/	5	/	1
Fc1cccc(Nc2nc(-c3ccncc3)nc3ccccc23)c1	-5	47*	30	-2	26	-10
Nc1ccc(C(=O)C(=O)c2ccccc2)cc1	3	/	/	-2	/	-1
CCOC(=O)C1CCN(CC(=O)N2C(C)CCCC2C)CC1 (centres undefined)	4	-1	65*	-4	30	-1
CC(=O)N1CCN(c2ccc(Nc3ncnc4c3oc3ccccc34)cc2)CC1	6	2	20	-1	68*	3
